Assay outcomes: PubChem BioAssay, National Center for Advancing Translational Sciences (NCATS)
In the library only some 1.7% were active in any assay of this set; here they are far more common.
PTHR1 ag: PTHR1 (human) receptor agonism. 410,000 compounds, 0.075% hits. Potency, µM (top dose mostly 115 µM), inactives show top-dose activation, most hits filed as activators. AID 743266. Q03431. HEK293 GP2 PTHR1 cells, GloSensor cAMP luminescence, 1 h; note: nearly all actives have a fitted effect of over 55% in size
Target sequence (Q03431 whole entry, looked up): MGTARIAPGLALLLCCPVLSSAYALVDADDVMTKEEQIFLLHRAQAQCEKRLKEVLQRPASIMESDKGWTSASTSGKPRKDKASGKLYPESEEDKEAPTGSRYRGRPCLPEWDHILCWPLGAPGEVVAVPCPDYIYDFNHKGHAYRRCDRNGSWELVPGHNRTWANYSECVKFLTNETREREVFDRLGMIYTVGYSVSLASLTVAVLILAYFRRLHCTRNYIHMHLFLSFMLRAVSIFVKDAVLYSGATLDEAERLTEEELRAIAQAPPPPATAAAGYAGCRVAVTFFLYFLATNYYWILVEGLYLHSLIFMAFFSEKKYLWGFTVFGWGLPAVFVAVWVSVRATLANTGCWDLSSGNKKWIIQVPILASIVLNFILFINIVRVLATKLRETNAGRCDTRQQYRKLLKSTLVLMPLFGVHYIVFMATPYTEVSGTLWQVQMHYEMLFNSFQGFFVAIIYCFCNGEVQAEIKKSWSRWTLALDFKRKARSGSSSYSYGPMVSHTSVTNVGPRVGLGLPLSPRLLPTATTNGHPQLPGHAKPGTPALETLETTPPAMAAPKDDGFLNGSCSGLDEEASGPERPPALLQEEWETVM
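HEK-293-derived GP2 cells expressing PTHR1 and a GloSensor cAMP reporter, 3,000/well, plated overnight, given luciferin plus IBMX (each 0.5 mM as added) for 1 h at 37 °C, then compound for 1 h at 37 °C. Luminescence was read after 15 min at room temperature.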
GLP1R inv ag: GLP-1 receptor (human) inverse agonism; HEK293 GLP-1R CRE-luciferase, luminescence, 24 h; GLP-1R form is constitutively active; Potency, µM (highest dose often 38.3 µM), for inactives: at the top dose activity change, negative = inhibition, actives largely listed as inhibitors; 410,000 compounds, 1.6% hits; AID 624417; note: % is set by controls: 0 for no effect and ±100 for the full control effect; nearly all actives have a fitted effect of over 55% in size
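Assay principle: reduced luminescence from a cAMP-responsive reporter in HEK293 cells co-expressing a constitutively active GLP-1R. Conditions: 24 hr compound incubation, 37 deg C, 5% CO2.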
GLP-1R agonist: activates the human GLP-1 receptor; P43220; HEK293 GLP-1R CRE-luciferase, luminescence, 4-6 h; cells express a hypersensitive GLP-1R form; Potency, µM (highest dose often 45.6 µM), inactives show top-dose activation, most hits filed as activators; 380,000 compounds, 0.007% hits; AID 624172; note: % of control where 0% means no effect
GLP1R cytotox: cytotoxic in the GLP-1 receptor inverse agonist counter-screen | HEK293 cAMP-luciferase reporter cells, luminescence, 24 h | Potency, µM (highest dose often 38.3 µM), for inactives: at the highest dose activity change, negative = inhibition, actives largely listed as inhibitors | 410,000 compounds, 0.13% hits;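 note: loss of luciferase light is scored as toxicity; % is set by controls: 0 for no effect and ±100 for the full control effect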
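MLSMR compounds, 24 hr on cells at 37 deg C/5% CO2; luminescence after luciferase reagent (12 min RT). Inhibition counted as the undesired cytotoxic outcome.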
Active calls of the source: *; i = inactive; ? = inconclusive; . = no result given; [ ] = another dose, or the depositor's remark. Calls come from the whole dose curve; as a rule, active = well fitted curve in the direction sought with a large enough effect; inconclusive = small, poorly fitted or top-dose-only effect, or another doubt; inactive = no such curve, though single readings can be large; an effect the other way counts as inactive or inconclusive. Potency is the fitted concentration of half-maximal effect.

SMILES | PTHR1 ag | GLP1R inv ag | GLP-1R agonist | GLP1R cytotox
CCc1ccc(NC(=O)CN(c2ccc(Cl)cc2)S(=O)(=O)c2ccsc2C(=O)OC)cc1 | -13% | 3.2µM* | . | 1%
CC1(CC(=O)N/N=C/c2ccc(OCc3ccc(Cl)cc3Cl)cc2)OCCCO1 | -7%[57.5 µM] | 8.9µM* | 5% | -22%
CCc1ccc(-n2c(N3CCN(c4cccc(Cl)c4)CC3)nc3ccccc3c2=O)cc1 | -31% | ? | . | 2%
O=C(N/N=C/c1cccc(Oc2ccccc2)c1)c1cccc(Br)c1 | -23%[57.5 µM] | 8.9µM* | -5% | -35%
Oc1c(Cl)cc(CN2CCOCC2)c2cccnc12 | -1% | ? | -3% | ?
N#Cc1c(-c2ccccc2)c(-c2ccccc2)nn(CC(=O)NNC(=O)Nc2ccc(Cl)cc2)c1=O | 15% | 10µM* | 5% | -22%
COc1ccc(OC)c(CNC(=O)CCCn2nc(C)c3c(C)n(-c4ccc(C)cc4)nc3c2=O)c1 | -25% | -4% | . | 2%
CNCCC1Sc2ccccc2Oc2ccccc21 (centres undefined) | i | 10µM* | 13% | 3%
S=C(Nc1ccc(Cl)c(Cl)c1)NC1CCN(Cc2ccccc2)CC1 | -25%[57.5 µM] | 3.2µM* | -22% | ?
Cc1ccccc1OCCN1CCC(Cc2ccccc2)CC1 | i | 8.9µM* | 4% | -19%
Cc1cc(S(=O)(=O)N2CCN(c3ccc(F)cc3)CC2)c(C)s1 | -44% | 10µM* | 7% | 12%
Cc1[nH]c2ccccc2c1C1(O)C(=O)N(C(C)C)c2ccccc21 (centres undefined) | 4% | 14% | 3% | 2%
O=S(=O)(Nc1cccc2c1CCCC2)c1cccc(C(F)(F)F)c1 | i | 10µM* | 6% | -4%
Cc1onc(-c2ccc3c(c2)OCO3)c1-c1ccc2[nH]ccc2c1 | -35% | 8.9µM* | -1% | ?
O=C(Nc1cccc(S(=O)(=O)N2CCCCCC2)c1)C1CCN(C(=O)c2ccc(Cl)cc2)CC1 | -26% | 8.9µM* | 13% | -15%
Oc1ccc(NC(=S)N=Nc2c(O)[nH]c3ccccc23)cc1 | -13% | -1% | 0% | ?
CCCc1ccc(C(=O)NNc2cc(Cl)ccc2Cl)cc1 | -21% | 1.3µM* | 0% | -7%
Cc1ccccc1S(=O)(=O)N1[C@@H](c2ccc(Br)cc2)C(C(=O)O)=CC[C@H]1c1ccc(Cl)cc1 | -9% | ? | -5% | -10%
O=C1c2ccccc2C2(c3ccccc3)NCCCN12 (centres undefined) | -9% | 19% | 1% | 4%
COc1ccc([C@@H]2[C@@H]3C(=O)N(C(C)(C)C)C(=O)[C@@H]3[C@]3(Cc4ccc(Cl)cc4)C(=O)N(c4ccc(OC)cc4)C(=O)N23)cc1 | i | -10% | 1% | -3%
COc1ccc(OC)c(CNC(=O)c2ccccc2NC(=O)c2nsc3ccccc23)c1 | -40% | 1% | . | 1%
CCN(CCCNC(=O)c1ccc(Sc2ccc(Cl)cc2)c(NC(C)=O)c1)c1ccccc1 | -29% | 10µM* | . | -9%
Cc1ccc(NC(=O)C(=O)NCC(c2ccc3c(c2)OCO3)N2CCN(C)CC2)c(C)c1 (centres undefined) | 5% | 3% | . | 1%
CC(C)Cc1nc(N2CCN(C(=O)c3ccco3)CC2)c(C#N)c2c1CCCC2 | -36% | 8.9µM* | 19% | -26%
CCn1cc2nc(SCc3cccc(C)c3)n(CCc3ccccc3)c(=O)c2n1 | -6% | 7.9µM* | . | -22%
SMILES | PTHR1 ag | GLP1R inv ag | GLP-1R agonist | GLP1R cytotox
COc1ccc(OCc2cc(C(=O)NCCc3ccccc3)no2)c(Cl)c1 | -6% | 4.5µM* | 10% | -24%
CC(C(=O)Nc1ccc(OC(F)(F)F)cc1)N1Cc2ccccc2C1=O (centres undefined) | 50µM* | ? | . | 12%
CO[C@@H]1[C@@H](OC2OC(C)C(OC3CC(C)(O)C(OC(=O)CC(C)C)C(C)O3)C(N(C)C)C2O)[C@@H](CC=O)C[C@@H](C)C(=O)/C=C\C2O[C@H]2C[C@@H](C)OC(=O)C[C@H]1OC(C)=O (some centres undefined) | . | . | 4% | .
CN1CCN(c2ccc(NC(=O)CSc3nnnn3-c3ccccc3F)cc2)CC1 | i | 2.8µM* | -1% | -9%
CCC(=O)c1ccccc1OCCCN1CCC(Cc2ccccc2)CC1 | -31% | 7.9µM* | 8% | ?
Cc1ccc(S(=O)(=O)N2[C@@H](c3ccc(Br)cc3)C(C(=O)O)=CC[C@H]2c2ccc(Cl)cc2)cc1 | -33% | 11µM* | -11% | -20%
Cc1[nH]c2ccccc2c1C(C[N+](=O)[O-])c1cccs1 (centres undefined) | -23% | ? | 3% | -2%
Cc1c(C)n(Cc2ccc(F)cc2)c2ccc(C(=O)Nc3ccc(Cl)cc3)cc12 | -12% | ? | . | ?
CCCCCCCCCCCCCCCCCCNC(=O)OC1CCN(C(=O)OC[C@H](COC(=O)N(Cc2cccc[n+]2CC)C(=O)c2ccccc2OC)OC)CC1 | . | . | 3% | .
CCOC(=O)C(CCCOc1ccc(C(C)CC)cc1)C(=O)OCC (centres undefined) | i | 10µM* | -11% | -15%
CC[C@H]1OC(=O)C[C@@H](O)[C@H](C)[C@@H](O[C@@H]2O[C@H](C)C[C@H](N(C)C)[C@@H]2O)[C@@H](CC=O)C[C@@H](C)C(=O)/C=C\[C@]2(C)O[C@H]2[C@@H]1C | . | . | -4% | .
O=C(N[C@H]1CCC(=O)N([C@H](CSc2ccccc2)Cc2ccccc2)CC1)OCc1ccccc1 | -12% | ? | 6% | 3%
CCOC(=O)C1(Cc2cccc(Cl)c2)CCCN(C(=O)c2occc2C)C1 (centres undefined) | -23% | 11µM* | 3% | 5%
CCOc1ccccc1C(=O)N1CC(=O)Nc2ccc(Cl)cc2C1c1ccccc1 (centres undefined) | i | ? | . | 3%
CC(C)(C)c1ccc(C(=O)N2CCCC2c2cccs2)cc1 (centres undefined) | -94% | 11µM* | 5% | 13%
Cc1ccc(CN2CCc3c(OCc4ccc(F)cc4)cccc3C2=O)cc1 | -36% | 4.5µM* | 13% | 12%
Cc1cc(C(=O)N2CCN(c3cccc(C)c3C)CC2)c2c(C)nn(-c3ccccc3)c2n1 | -56% | 13% | . | -2%
CCOC(=O)c1c(-c2ccccc2)oc2ccc(NS(=O)(=O)c3cc(C)c(C)cc3C)cc12 | i | 4.5µM* | . | 8%
Cc1oc2c(c1C(=O)c1ccccc1)C(=O)C(=O)c1ccccc1-2 | -12% | 4.5µM* | -51% | ?
O=S(=O)(c1ccccc1)N1CCC(O)(CSc2ccccc2)CC1 | -18% | 10µM* | 14% | 6%
Cc1cccc(-n2cc(CN(C)Cc3nccn3C)c(-c3cccc(F)c3)n2)c1 | -52% | ? | -5% | ?
CCN1CCN(CC(=O)Nc2ccc(S(=O)(=O)N3C(C)CCCC3C)cc2)CC1 (centres undefined) | i | 11µM* | 12% | 4%
COc1ccc(-n2c(-c3ccccc3F)nc3c(cnn3-c3ccc(C)cc3)c2=O)cc1 | i | 7.1µM* | . | 2%
